# Measured values reported in PubChem BioAssay (NCI).
# About 83,000 compounds went through this panel and 20% of them were active in at least one assay; those are over-represented in the sample as a whole.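 A percent growth of 40 corresponds to 60% growth inhibition; 0 means no net growth; -100 means all cells died. Active threshold: below 10.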 Values without a mark were called inactive. Calls of active or inactive are those of the source.
# System: SF-295 CNS
# Assay: NCI-60 one-dose screen, 48 h (100 = growth as untreated, 0 = no growth, -100 = all killed)
# Details: 10 µM unless noted
row,SMILES,growth
1,Oc1c(I)cc(-c2nc3ccccc3s2)cc1CN(Cc1ccccn1)Cc1ccccn1,18.5%
2,Cc1ncc(C(=O)Nc2ccc(CN3CCN(C)CC3)c(C(F)(F)F)c2)cc1C#Cc1cnc(N)c2ccncc12,-45.4% (active)
3,O=C1/C(=C/c2ccc(C(F)(F)F)cc2)COc2ccc(O)c(O)c21,85.8%
4,O=C1N[C@@H]2[C@@H](O)[C@@H](O)[C@H](O)C[C@H]2c2cc3c(c(O)c21)OCCO3,-14.9% (active)

# System: SF-539 CNS
# Assay: as above
# Details: 10 µM unless noted
row,SMILES,growth
1,CCCCCSB(SCCCCC)c1ccccc1,106%
2,c1ccc(CNc2ccc3nc(CCC4CCCCC4)[nH]c3c2)cc1,82.1%
3,S=c1ssnc1-c1cccs1,106%
4,O=C(/C=C/c1ccc(Br)cc1)c1ccc(-n2cc(CN3CCN(c4cc5c(cc4F)c(=O)c(C(=O)O)cn5C4CC4)CC3)nn2)cc1,83%
5,COc1ccc(Cc2cnc(NC(=O)c3sc4ccccc4c3Cl)s2)cc1,-19.4% (active)
6,N#C/C(=C\c1ccc(Cl)cc1Cl)C(=O)Nc1ncc(Cc2ccc(Cl)c(Cl)c2)s1,85.6%
7,N#Cc1c(-c2cccc([N+](=O)[O-])c2)cc(-c2ccc(Nc3nc(Nc4ccc(F)cc4)nc(Nc4ccc(F)cc4)n3)cc2)nc1N,127%
8,O=C(CCCCCCN1CC(=O)N2[C@@H](c3ccc(Cl)cc3)c3[nH]c4ccccc4c3C[C@H]2C1=O)NO,63.5%
9,CCCCCCCCn1ccc2cc(NC(=O)Cn3cc(CN4CCC(C)CC4)nn3)ccc21,11.5%
10,CCCC(O)Cn1ncc(C(=O)OCC)c1NC(=O)NCc1cccc(F)c1 (centres undefined),94.8%
11,COc1cc2c3c(c1O)-c1ccccc1[C@@H]1OC(=O)N(CC2)[C@H]31,108%
12,C/C(=C(/c1ccc(Cl)cc1)c1ccc(OCCCN(C)C)cc1)c1ccc(Cl)cc1,99%
13,Cc1cc(C(=O)Nc2cc(Nc3ncccc3-c3ncnc4nc[nH]c34)ccc2F)cc(C(F)(F)F)c1,21.4%
14,CCOC(=O)NN1CC(O)=C(c2nc(-c3ccc(Br)cc3)cs2)C1=N,96.7%
15,O=C1C(Cl)=C(NCCN2CCOCC2)C(=O)c2ncccc21,-85.8% (active)
16,O=C(Nc1ccc(F)cc1)Nc1ccccc1CNc1nc(Nc2ccc(OCCN3CCCC3)cc2)ncc1Cl,-74.7% (active)
17,C[C@H]1[C@H](C)CC[C@]2(C(=O)O)CC[C@]3(C)C(=CC[C@@H]4[C@@]5(C)C[C@@H](Cc6cn([C@@H]7O[C@H](CO)[C@@H](O)[C@H](O)[C@H]7O)nn6)[C@H](O)C(C)(C)[C@@H]5CC[C@]43C)[C@H]12,109%
18,COC(=O)c1ccc2c(c1)c1c(C)c3ccncc3c(C)c1n2C,31.9%
19,COc1cc(C(=O)c2c(-c3ccccc3)oc3c(OC)cccc23)cc(OC)c1O,-13.2% (active)
20,C=C1C(=O)O[C@H]2[C@H]1CC/C(CNC(=O)c1cc3ccccc3[nH]1)=C\CC[C@@]1(C)O[C@@H]21,-77.1% (active)

row,SMILES,growth
1,O=P(O)(O)OCC1OC(n2cnc3c(NCc4ccccc4)ncnc32)C(O)C1O (centres undefined),6.39% (active)
2,CCN(CC)CCCNCc1cc(-c2ccccc2)nc2cc(Cl)ccc12,40.4%
3,COc1cc2nc(Nc3cccc(F)c3)nc(Nc3cc(C)[nH]n3)c2cc1OC,-100% [20 µM] (active)
4,CCC/C(=N\NC(N)=O)C(OC)OC,89.2%
5,O=C1c2cc3c(cc2-c2c1c1ccc(Cl)cc1c(=O)n2C[C@H](O)CO)OCO3,-33.1% (active)
6,CCSC1=CC(=O)c2ccccc2C1=O,106%
7,COc1cc(-c2nc3occn3c2-c2ccnc(NCCCNS(=O)(=O)c3ccccc3)n2)ccc1F,78.8%
8,COC1=CC(c2ccc[nH]2)=N/C1=C\c1[nH]c(C)c(CC(=O)OCc2ccccc2)c1C,-4.33% (active)
9,O=C(CSc1nnc2sc(Nc3cccc(Cl)c3)nn12)c1ccc(F)cc1,102%
10,COc1ccc(C2=Nc3c(N)ncnc3NC(c3cccc(Nc4ccnc5cc(C(F)(F)F)ccc45)c3)C2)cc1 (centres undefined),70%
11,Nc1c(C(=O)Nc2cccc3ncccc23)sc2nc3c(cc12)C(=O)CCC3,51.8%
12,C#CCn1cnc2c(Nc3cccc(NC(=O)CCl)c3)ncnc21,45.4%
13,COc1cc2oc(-c3cccc(NC(=O)c4ccc5c(c4)OCO5)c3)cc(=O)c2c(OC)c1OC,57%
14,CCOC(=O)CSc1nc2sc3c(c2c(=O)n1-c1ccc([N+](=O)[O-])cc1)CCCCC3,58.3%
15,Cn1cc(-c2nn3cc(-c4ccccc4)nc3s2)c2ccccc21,78%
16,C=C1C(=O)O[C@H]2[C@H]1CC/C(COC(=O)NCCCCCCCCNC(=O)OC/C1=C/CC[C@@]3(C)O[C@H]3[C@H]3OC(=O)C(=C)[C@@H]3CC1)=C\CC[C@@]1(C)O[C@@H]21,-88.5% (active)
17,Oc1c(I)cc(-c2nc3ccccc3s2)cc1CN(Cc1ccccn1)Cc1ccccn1,4.13% (active)
18,Cc1ncc(C(=O)Nc2ccc(CN3CCN(C)CC3)c(C(F)(F)F)c2)cc1C#Cc1cnc(N)c2ccncc12,-86.6% (active)
19,O=C1/C(=C/c2ccc(C(F)(F)F)cc2)COc2ccc(O)c(O)c21,-83.9% (active)
20,O=C1N[C@@H]2[C@@H](O)[C@@H](O)[C@H](O)C[C@H]2c2cc3c(c(O)c21)OCCO3,-24.1% (active)
